As usually defined, the inhibition is the change of the read-out against control, counted positive when it falls.

Data on 5 compounds can be found in PubChem BioAssay.

The nature of assay [1]: rapamycin-like changes in RPL19A-GFP expression – cell-based, S. cerevisiae, multiplex flow cytometry, primary screen (AID 1862; in the data active means percent of DMSO control GFP below about 86%;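 further: lower values mimic rapamycin by blocking the RPL19A rise seen in DMSO cells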). As to conditions: S. cerevisiae RPL19A-GFP strain, flow cytometry fluorescence, 3 h; at 10 µM; stronger effect = lower value. Background: A flow cytometer gives signals particle by particle.
Assay [2] in a line: TOR pathway GLN3 branch reporter MEP2-GFP changes – S. cerevisiae, multiplex flow cytometry, primary screen (AID 1867;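 active means GFP response, as percent of the DMSO control, above the screen-wide mean plus 3 SD, about 139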;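 further: median GFP channel fluorescence of barcode-gated MEP2-GFP cells measured by flow cytometry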). The note with it: S. cerevisiae MEP2-GFP strain, 3 h, at 10 µM, stronger effect = higher value, 100% means same as DMSO wells.
A short description of assay [3]: TOR pathway RTG branch CIT2 reporter changes – S. cerevisiae, GFP fusion, multiplex flow cytometry, primary screen (AID 1870).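 Further: barcoded CIT2-GFP strain pooled with four other GFP strains with rapamycin as positive control; median GFP fluorescence per well over plate mean of DMSO wells so 100% = DMSO.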 The note with it: S. cerevisiae CIT2-GFP expression, 3 h, at 10 µM, stronger effect = higher value.
Assay [4] can be described thus: TOR pathway LAP4-GFP level changes – S. cerevisiae, multiplex flow cytometry, primary screen (AID 1873;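 active means GFP signal, as percent of the solvent control, above the screen mean plus 3 SD, about 149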). The note with it: S. cerevisiae LAP4-GFP expression, 3 h, at 10 µM, stronger effect = higher value.
A short description of assay [5]: yeast AGP1-GFP level changes, GLN3 branch – cell-based, multiplex flow cytometry, S. cerevisiae, primary screen (AID 1887;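 active means GFP signal above the screen-wide mean plus 3 SD, that is over about 124.5% of the solvent control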;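 further: AGP1-GFP fusion strain of S. cerevisiae within a five-strain barcoded multiplex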). As to conditions: 3 h, at 10 µM, stronger effect = higher value.
Assay [6] in a line: reduced mouse 2C T cell binding to pMHC/ICAM-1 vesicles – MLPCN validation set, flow cytometry, LFA-1/ICAM-1 modulator project, pilot screen (AID 2523;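 active means response below a set limit, under 55% cells CD8-positive and vesicle-bound, and CD8 cells' 90th-percentile brightness under 279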;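 on vesicle binding response: mean PE anti-B7-1 fluorescence of CD8+ cells relative to row control; 100% = QL9-loaded vesicles with DMSO vehicle in the same plate row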). As to conditions: 2C mouse CD8+ T cells, at 7 µM, stronger effect = lower value; double positive events: measured here: CD8+/vesicle+ event percentage.
In assay [7] the target is Integrin beta-1 (Homo sapiens) + Integrin alpha-4 (Homo sapiens) (UniProt P13612+P05556). Put plainly: alpha4beta1 integrin LIBS antibody binding reduction – U937 cells, HUTS-21 mAb, flow cytometry, validation set, VLA-4 allosteric modulator project, pilot screen (AID 2674;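 active means inhibition above 50%, about 3 SD of the validation set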;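 further: antibody binding induced by the VLA-4 ligand LDV present at three times its Kd; 0% = LDV ligand with antibody and no compound and 100% = antibody without LDV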). The note with it: HUTS-21 LIBS mAb binding, at 6.7 µM, stronger effect = higher value, binding induced by LDV ligand.

A short description of assay [8]: calorie-restriction mimetic ROS inhibitors, yeast – validation compound set, pilot screen (AID 2706;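 active means superoxide response below 65% of plate, a cut near 3 SD across the whole screen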;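 further: yeast exposed to compound for one week at 30 degrees C before staining; 100% = mean of all compound wells on the same plate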). As to conditions: S. cerevisiae aging, superoxide DHE fluorescence; at 10 µM; stronger effect = lower value.
For assay [9], the target named is Beta-adrenergic receptor kinase 1 (Homo sapiens) (UniProt P25098). Kind of assay: GRK2 binders displacing RNA aptamer, biochemical, validation, human GRK2, bead flow cytometry (AID 488806;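 active means aptamer binding inhibition above 30%, about 3 SD of noise from non-fluorescent compounds; inactive means inhibition at or below 30%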). As to conditions: bead-bound GRK2, FAM-aptamer displacement, at 10 µM, stronger effect = higher value.
The target in assay [10] is Beta-2 adrenergic receptor (Homo sapiens) (UniProt P07550). Put plainly: agonist-induced loss of surface beta2AR – cell-based, FAP fluorogen, flow cytometry, validation set, pilot screen (AID 504459;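 active means percent response above 42, roughly 3 SD of non-fluorescent test compounds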;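 further: agonist-driven loss of surface beta2AR via internalization measured by FAP dye flow cytometry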). The note with it: Am2.2-beta2AR cells, at 10 µM, stronger effect = higher value.
Assay [11] addresses AP-2 complex subunit beta (Homo sapiens) (UniProt P63010). Kind of assay: beta-arrestin/AP2 interaction blockers – biochemical, validation set, GST-AP2 beads, flow cytometry, pilot screen (AID 504541;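 active means inhibition above 54%, about 3 SD of non-fluorescent compounds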;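 further: AP2 carries R879A mutation and is captured from E. coli lysate; bead-bound FITC arrestin peptide fluorescence measuring arrestin peptide binding to AP2; 0% = DMSO wells and 100% = excess unlabeled arrestin peptide control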). As to conditions: FITC arrestin peptide, at 10 µM, stronger effect = higher value, AP2 beta2 appendage fragment, R879A mutant.
Assay [12] can be described thus: cytosolic pH regulators acting via V-ATPase – S. cerevisiae, pHLuorin, HTS validation (AID 504600; in the data active means response above about 15%;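 further: plate controls were DMSO for no effect and reference compound for full effect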). As to conditions: V-ATPase proton transport, at 10 µM, stronger effect = higher value.
Assay [13] has as its system anti-desmoglein-3 scFv antibody binding to human DSG3. Kind of assay: blockers of pathogenic pemphigus antibody–desmoglein-3 binding – biochemical, validation compound set, bead-based, flow cytometry, pilot screen (AID 588368;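 active means binding below the plate cutoff, the plate median minus 3 SD, with a reading above zero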;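 further: signal is the median channel fluorescence of bead-bound GFP antibody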). As to conditions: Protein G beads, DSG3-Fc, scFv-GFP binding, at 10 µM, stronger effect = lower value.
Assay [14] is described as follows: Nile Red efflux blockade in pump-expressing yeast – validation compound set, multiplex, phenotypic, pilot screen (AID 588506;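 active means efflux inhibition above 0.42, the validation set average plus 4 SD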;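 further: Nile Red retained in cells so higher fluorescence means more efflux inhibition; 0 = negative control wells and 1 = enniatin B 25 µM full block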). As to conditions: S. cerevisiae pump-expressing triplex, Nile Red efflux flow cytometry; at 10 µM; stronger effect = higher value; the pumps come from Candida albicans.
Assay [15] addresses ATP-binding cassette sub-family B member 6 (Homo sapiens) (UniProt Q9NP58). Kind of assay: blockers of ABCB6-driven porphyrin uptake – K562-ABCB6 cells, flow cytometry, validation set, pilot screen (AID 588550;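 active means inhibition above the screen-wide mean plus 3 SD, about 51%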;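 further: 0% = DMSO wells and 100% = benzethonium chloride 70 µM positive control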). As to conditions: K562-ABCB6 porphyrin accumulation, 1 h, at 10 µM, stronger effect = higher value.
A short description of assay [16]: AML differentiation inducers, ER-HoxA9 marrow cells – cell-based, GFP/MAC1 double positive, flow cytometry, validation set, primary screen (AID 588685;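 active means differentiation response of at least 50%, scaled between solvent and reference control, from cells with both markers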;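 further: compound exposure lasts four days before antibody staining and flow analysis; 0% = DMSO wells and 100% = 5 µM fulvestrant positive control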). As to conditions: stronger effect = higher value, normalized: vehicle 0, fulvestrant 100.

SMILES strings stand for the structures. Records with an inconclusive call do not appear. Active and inactive are the calls of the source.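 How the source made its calls, unless noted: active means percent response above a set limit, the screen-wide mean plus 3 SD (cut at about 130% in these data); inactive means the rest.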

AP-2 complex subunit beta (Homo sapiens), sequence (P63010 whole entry, looked up, the tested form may be a part, one chain of several): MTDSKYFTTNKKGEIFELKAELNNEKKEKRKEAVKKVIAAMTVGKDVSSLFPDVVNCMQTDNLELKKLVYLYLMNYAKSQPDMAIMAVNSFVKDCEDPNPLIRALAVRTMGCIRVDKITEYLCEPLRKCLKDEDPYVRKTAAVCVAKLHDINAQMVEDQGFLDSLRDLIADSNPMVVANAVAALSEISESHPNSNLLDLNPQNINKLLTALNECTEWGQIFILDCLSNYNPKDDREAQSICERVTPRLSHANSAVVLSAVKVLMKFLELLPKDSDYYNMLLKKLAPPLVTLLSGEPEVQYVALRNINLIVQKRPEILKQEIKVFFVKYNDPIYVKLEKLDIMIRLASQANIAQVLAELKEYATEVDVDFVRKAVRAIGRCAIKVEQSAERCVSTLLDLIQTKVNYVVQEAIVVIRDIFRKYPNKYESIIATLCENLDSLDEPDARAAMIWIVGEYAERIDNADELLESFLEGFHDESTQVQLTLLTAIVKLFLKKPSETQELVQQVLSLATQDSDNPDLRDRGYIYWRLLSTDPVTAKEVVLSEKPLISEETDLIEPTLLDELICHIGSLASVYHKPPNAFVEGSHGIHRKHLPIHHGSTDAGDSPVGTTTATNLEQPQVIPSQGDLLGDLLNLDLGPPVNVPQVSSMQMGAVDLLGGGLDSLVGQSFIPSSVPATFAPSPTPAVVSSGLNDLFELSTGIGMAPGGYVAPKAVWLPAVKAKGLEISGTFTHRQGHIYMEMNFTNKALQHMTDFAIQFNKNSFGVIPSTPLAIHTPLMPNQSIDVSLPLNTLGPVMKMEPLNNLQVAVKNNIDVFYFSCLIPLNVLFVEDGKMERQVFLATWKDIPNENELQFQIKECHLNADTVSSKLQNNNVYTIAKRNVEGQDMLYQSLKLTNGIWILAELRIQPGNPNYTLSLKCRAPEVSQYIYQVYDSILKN
Integrin beta-1 (Homo sapiens) + Integrin alpha-4 (Homo sapiens), sequence (P05556 whole entry, looked up): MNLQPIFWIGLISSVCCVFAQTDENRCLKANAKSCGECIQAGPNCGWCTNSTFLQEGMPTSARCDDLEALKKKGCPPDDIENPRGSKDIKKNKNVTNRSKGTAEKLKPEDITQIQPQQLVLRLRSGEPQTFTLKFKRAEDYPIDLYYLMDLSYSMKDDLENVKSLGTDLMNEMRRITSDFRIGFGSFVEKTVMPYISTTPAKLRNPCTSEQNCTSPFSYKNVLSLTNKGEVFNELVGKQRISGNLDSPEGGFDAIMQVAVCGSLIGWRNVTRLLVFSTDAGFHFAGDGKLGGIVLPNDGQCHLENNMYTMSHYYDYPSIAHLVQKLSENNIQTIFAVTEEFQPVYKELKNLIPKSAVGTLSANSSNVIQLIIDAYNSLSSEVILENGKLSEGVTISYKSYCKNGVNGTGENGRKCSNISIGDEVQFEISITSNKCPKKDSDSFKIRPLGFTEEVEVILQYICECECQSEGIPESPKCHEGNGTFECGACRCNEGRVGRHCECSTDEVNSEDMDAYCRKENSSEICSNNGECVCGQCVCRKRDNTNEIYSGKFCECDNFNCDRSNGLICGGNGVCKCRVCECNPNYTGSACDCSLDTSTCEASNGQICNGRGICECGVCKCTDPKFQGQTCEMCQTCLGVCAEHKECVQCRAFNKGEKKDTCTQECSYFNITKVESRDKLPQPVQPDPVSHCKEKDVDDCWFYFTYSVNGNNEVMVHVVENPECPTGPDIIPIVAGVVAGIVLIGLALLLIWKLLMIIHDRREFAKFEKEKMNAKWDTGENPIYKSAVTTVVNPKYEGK
Integrin beta-1 (Homo sapiens) + Integrin alpha-4 (Homo sapiens), sequence (P13612 whole entry, looked up): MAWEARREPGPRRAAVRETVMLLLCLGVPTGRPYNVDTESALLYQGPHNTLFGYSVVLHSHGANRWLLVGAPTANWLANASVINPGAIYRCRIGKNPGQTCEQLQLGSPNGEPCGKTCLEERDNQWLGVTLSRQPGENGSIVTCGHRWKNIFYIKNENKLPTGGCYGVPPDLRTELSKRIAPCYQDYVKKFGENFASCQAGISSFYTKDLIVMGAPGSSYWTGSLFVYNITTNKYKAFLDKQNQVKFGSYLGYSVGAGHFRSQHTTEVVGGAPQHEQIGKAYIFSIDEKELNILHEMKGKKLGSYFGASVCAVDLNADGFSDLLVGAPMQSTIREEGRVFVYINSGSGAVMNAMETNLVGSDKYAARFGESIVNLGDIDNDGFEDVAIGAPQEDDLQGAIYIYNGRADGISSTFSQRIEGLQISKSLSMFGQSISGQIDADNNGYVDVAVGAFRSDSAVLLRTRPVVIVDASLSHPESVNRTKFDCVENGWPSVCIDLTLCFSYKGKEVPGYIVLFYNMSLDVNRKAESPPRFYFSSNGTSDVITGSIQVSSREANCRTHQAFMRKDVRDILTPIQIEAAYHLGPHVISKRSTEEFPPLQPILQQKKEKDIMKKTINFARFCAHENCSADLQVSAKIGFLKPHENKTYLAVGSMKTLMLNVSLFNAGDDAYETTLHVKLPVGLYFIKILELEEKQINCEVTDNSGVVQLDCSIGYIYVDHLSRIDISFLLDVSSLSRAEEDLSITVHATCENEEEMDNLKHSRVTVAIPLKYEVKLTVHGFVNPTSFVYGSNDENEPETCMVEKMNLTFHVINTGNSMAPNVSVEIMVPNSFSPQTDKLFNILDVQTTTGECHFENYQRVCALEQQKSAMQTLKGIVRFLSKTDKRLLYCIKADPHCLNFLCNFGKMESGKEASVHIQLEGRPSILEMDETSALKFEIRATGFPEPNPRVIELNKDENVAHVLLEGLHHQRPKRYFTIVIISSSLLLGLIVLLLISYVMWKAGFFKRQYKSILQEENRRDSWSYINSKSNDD
Beta-2 adrenergic receptor (Homo sapiens), sequence (P07550 whole entry, looked up): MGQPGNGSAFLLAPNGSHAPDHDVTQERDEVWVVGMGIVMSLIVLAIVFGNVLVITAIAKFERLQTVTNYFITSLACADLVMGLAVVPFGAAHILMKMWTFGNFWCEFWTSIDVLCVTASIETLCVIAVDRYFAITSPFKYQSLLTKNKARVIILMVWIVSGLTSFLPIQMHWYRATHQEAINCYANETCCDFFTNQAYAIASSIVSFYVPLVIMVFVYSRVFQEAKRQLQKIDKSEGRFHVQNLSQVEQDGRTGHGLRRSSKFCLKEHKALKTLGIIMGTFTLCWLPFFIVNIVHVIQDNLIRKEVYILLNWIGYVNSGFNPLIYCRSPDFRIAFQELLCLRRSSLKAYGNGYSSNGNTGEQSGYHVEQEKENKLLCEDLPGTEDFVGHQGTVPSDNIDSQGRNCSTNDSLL
Beta-adrenergic receptor kinase 1 (Homo sapiens), sequence (P25098 whole entry, looked up): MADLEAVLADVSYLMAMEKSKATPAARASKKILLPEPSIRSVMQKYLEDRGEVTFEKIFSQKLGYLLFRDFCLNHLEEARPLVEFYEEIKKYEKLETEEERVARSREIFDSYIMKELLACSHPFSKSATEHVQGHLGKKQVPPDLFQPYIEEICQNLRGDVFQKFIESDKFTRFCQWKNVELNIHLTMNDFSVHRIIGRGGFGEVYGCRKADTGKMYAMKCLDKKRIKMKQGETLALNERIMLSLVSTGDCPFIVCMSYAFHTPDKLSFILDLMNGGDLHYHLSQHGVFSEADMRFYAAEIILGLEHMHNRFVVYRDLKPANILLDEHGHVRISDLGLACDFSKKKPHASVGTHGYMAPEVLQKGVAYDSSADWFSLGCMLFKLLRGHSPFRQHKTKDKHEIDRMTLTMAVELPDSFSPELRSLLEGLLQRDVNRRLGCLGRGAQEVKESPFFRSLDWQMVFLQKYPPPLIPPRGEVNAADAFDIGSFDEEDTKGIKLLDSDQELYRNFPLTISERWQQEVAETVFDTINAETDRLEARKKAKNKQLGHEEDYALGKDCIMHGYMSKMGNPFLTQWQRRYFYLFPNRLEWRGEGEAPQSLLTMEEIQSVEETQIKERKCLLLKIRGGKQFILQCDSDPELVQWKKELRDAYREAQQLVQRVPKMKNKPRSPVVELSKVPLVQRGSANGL
ATP-binding cassette sub-family B member 6 (Homo sapiens), sequence (Q9NP58 whole entry, looked up): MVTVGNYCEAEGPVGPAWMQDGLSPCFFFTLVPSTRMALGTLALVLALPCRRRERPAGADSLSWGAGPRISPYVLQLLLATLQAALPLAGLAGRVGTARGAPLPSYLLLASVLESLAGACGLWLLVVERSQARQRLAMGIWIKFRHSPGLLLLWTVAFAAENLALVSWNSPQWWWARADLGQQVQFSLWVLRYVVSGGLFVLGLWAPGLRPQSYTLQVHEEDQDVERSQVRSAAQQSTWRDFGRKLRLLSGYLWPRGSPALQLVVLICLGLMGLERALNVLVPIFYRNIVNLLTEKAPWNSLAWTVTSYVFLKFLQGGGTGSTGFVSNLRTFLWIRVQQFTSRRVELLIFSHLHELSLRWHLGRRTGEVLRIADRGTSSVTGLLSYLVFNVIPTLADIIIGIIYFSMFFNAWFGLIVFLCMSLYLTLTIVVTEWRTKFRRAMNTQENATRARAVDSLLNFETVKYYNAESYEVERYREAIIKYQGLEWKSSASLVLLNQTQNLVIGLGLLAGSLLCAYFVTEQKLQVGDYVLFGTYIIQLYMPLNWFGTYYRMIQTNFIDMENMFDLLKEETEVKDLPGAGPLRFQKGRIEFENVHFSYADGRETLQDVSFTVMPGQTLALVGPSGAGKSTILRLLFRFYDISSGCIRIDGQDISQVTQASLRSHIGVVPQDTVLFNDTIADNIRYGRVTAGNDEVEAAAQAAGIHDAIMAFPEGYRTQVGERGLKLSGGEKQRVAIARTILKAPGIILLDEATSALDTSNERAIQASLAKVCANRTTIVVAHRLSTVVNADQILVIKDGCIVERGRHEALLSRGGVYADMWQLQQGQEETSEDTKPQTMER

Regarding `COc1cc(CC(=O)NCCc2ccc(S(N)(=O)=O)cc2)cc(OC)c1OC`, the percent of DMSO control GFP in assay [1] is 104% (inactive). Moreover, the GFP response vs DMSO in [2] is 103% (inactive); in assay [4], 114% (inactive). In assay [3], the percent response of DMSO control was 102% (inactive). Also, the GFP response, % of DMSO in assay [5] is 111% (inactive). This compound showed a double positive events in [6] of 66.9%. The vesicle binding response in assay [6] is 177% (inactive). For the same compound, the inhibition was 1.44% (inactive) in assay [7], -9.64% (inactive) in assay [11] and 4% (inactive) in [15]. The superoxide response (% of plate) in [8] is 95.2% (inactive). The aptamer binding inhibition in assay [9] is -4% (inactive). The response was -8.65% (inactive) in [10] and 0.1% (inactive) in assay [12]. Moreover, in assay [13], the binding (% of control) is 114% (inactive). In [14], the efflux inhibition (fraction of control) is -0.04 (inactive). Moreover, the differentiation response in assay [16] was 0.92% (inactive).

On to `CCc1nc2ccccc2n1Cc1ccc(OC)c(OC)c1`, for which the percent of DMSO control GFP in assay [1] is 98.1% (inactive). The GFP response vs DMSO is 99.6% (inactive) in [2] and 107% (inactive) in assay [4]. Moreover, the percent response of DMSO control in assay [3] was 95.7% (inactive). For the same compound, the GFP response, % of DMSO in [5] was 109% (inactive). This compound also registered a double positive events in [6] of 60.7%. Also, the vesicle binding response in [6] is 132% (inactive). Moreover, the inhibition in [7] is 3.14% (inactive); in assay [11] it was 7.51% (inactive); in assay [15], 2% (inactive). In [8], the superoxide response (% of plate) is 105% (inactive). For the same compound, the aptamer binding inhibition in assay [9] is 3% (inactive). The results for the response in assay [10] and in assay [12] were -19% (inactive) and 2.99% (inactive), respectively. Moreover, the binding (% of control) in assay [13] is 89.6% (inactive). Moreover, the efflux inhibition (fraction of control) in [14] is 0 (inactive). The differentiation response in [16] was 18.7% (inactive).

Turning to `COc1ccc(C(=O)O)cc1F`, the percent of DMSO control GFP in assay [1] was 104% (inactive). The GFP response vs DMSO is 107% (inactive) in assay [2] and 94.8% (inactive) in [4]. The percent response of DMSO control in assay [3] was 107% (inactive). The GFP response, % of DMSO in assay [5] was 103% (inactive). The compound further returned a double positive events in [6] of 65.5%. Moreover, the vesicle binding response in assay [6] was 151% (inactive). Further, the inhibition is -1.09% (inactive) in [7], 15.5% (inactive) in assay [11] and -3% (inactive) in assay [15]. In addition, the superoxide response (% of plate) in assay [8] was 105% (inactive). In [9], the aptamer binding inhibition was 3% (inactive). The response in [10] was 3.73% (inactive); in assay [12], -13.5% (inactive). In addition, in [13], the binding (% of control) is 102% (inactive). For the same compound, the efflux inhibition (fraction of control) in assay [14] was -0.09 (inactive). Moreover, the differentiation response in assay [16] is -8.96% (inactive).

`Cc1cc(NS(=O)(=O)c2ccc(N)cc2)no1`: the percent of DMSO control GFP in assay [1] is 103% (inactive). For the same compound, the GFP response vs DMSO in assay [2] was 98.7% (inactive); in assay [4], 102% (inactive). Further, the percent response of DMSO control in assay [3] was 107% (inactive). The GFP response, % of DMSO in [5] is 113% (inactive). Moreover, in assay [6], the double positive events turned out to be 63.3%. Moreover, in assay [6], the vesicle binding response was 121% (inactive). For the same compound, the inhibition in assay [7] is 15% (inactive); in assay [11], -2.38% (inactive); in assay [15], 4% (inactive). Moreover, the superoxide response (% of plate) in assay [8] is 99.6% (inactive). Moreover, the aptamer binding inhibition in [9] is -1% (inactive). The response was 5.64% (inactive) in [10] and -1.68% (inactive) in assay [12]. Moreover, in [13], the binding (% of control) was 99.2% (inactive). Besides, the efflux inhibition (fraction of control) in assay [14] is -0.16 (inactive). In assay [16], the differentiation response is -11.9% (inactive).

In the case of `CCc1cc2c(C)cc(=O)oc2cc1OC(=O)C1CCCN1C(=O)OC(C)(C)C` (stereo not given), in [1], the percent of DMSO control GFP was 103% (inactive). The figures for the GFP response vs DMSO in assay [2] and in [4] were 95.2% (inactive) and 82% (inactive), respectively. Moreover, the percent response of DMSO control in assay [3] was 110% (inactive). For the same compound, the GFP response, % of DMSO in assay [5] was 96.3% (inactive). Further, in assay [6], the double positive events amounted to 57.4%. Further, in assay [6], the vesicle binding response is 247% (inactive). Also, the inhibition in assay [7] is 0.94% (inactive); in assay [11] it was -11.6% (inactive); in assay [15], 6% (inactive). In addition, in assay [8], the superoxide response (% of plate) was 92.9% (inactive). Further, the aptamer binding inhibition in [9] is 2% (inactive). Further, the results for the response in assay [10] and in assay [12] were 19.6% (inactive) and 1.36% (inactive), respectively. Besides, the binding (% of control) in assay [13] was 103% (inactive). Besides, the efflux inhibition (fraction of control) in assay [14] is -0.03 (inactive). Moreover, in assay [16], the differentiation response was -20% (inactive).
